# Reference: paper PMC4336329 (PLoS ONE, 2015)
# Among all 310,000 compounds or so, about 14,000 (4.5%) showed an effect of 50% or more. Effects have a minus sign here. The full list was thinned out, with strong results kept by preference.
# Biological target: human ether-à-go-go-related gene (hERG) potassium channel (human, UniProt Q12809)
# Experiment: primary screen, population patch clamp on CHO cells stably expressing hERG; higher = less effect of the substance
# 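Note: peak tail current of the secondary pulse compared with the same well before compound.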
# Chain of human ether-à-go-go-related gene (hERG) potassium channel (Q12809 whole entry, looked up): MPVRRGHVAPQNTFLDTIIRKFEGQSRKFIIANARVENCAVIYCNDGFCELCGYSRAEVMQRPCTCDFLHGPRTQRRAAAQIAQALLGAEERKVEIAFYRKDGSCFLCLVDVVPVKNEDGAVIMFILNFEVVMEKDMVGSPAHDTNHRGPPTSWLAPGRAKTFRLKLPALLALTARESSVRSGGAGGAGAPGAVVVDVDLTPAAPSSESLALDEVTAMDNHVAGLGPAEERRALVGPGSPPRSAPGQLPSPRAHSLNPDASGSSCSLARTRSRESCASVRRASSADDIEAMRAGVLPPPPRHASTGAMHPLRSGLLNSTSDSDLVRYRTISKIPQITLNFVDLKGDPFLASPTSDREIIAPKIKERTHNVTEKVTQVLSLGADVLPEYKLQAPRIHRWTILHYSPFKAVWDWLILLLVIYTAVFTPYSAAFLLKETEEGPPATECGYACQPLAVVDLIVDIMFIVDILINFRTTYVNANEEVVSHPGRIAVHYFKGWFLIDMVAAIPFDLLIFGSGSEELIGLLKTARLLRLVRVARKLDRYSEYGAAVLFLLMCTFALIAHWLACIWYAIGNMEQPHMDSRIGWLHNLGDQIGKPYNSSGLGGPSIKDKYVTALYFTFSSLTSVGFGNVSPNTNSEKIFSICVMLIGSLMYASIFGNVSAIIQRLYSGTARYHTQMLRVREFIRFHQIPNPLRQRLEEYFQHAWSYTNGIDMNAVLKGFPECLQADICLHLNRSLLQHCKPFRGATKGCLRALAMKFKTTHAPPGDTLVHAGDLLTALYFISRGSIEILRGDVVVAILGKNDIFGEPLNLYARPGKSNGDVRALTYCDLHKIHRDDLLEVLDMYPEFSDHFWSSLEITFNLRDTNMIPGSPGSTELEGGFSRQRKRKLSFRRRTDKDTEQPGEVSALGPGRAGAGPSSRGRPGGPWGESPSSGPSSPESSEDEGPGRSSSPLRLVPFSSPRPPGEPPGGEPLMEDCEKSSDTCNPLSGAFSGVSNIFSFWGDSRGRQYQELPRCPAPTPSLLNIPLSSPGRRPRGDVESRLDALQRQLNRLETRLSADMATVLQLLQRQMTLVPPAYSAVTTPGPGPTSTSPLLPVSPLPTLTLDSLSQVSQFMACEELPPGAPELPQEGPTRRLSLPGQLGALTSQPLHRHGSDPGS
row,Compound,"hERG current change (%, negative = inhibition) at 10uM [%]"
1,Cc1cc(Br)c2nc3c(c(C(=O)O)c2c1)CCCCC3,4.41
2,O=C1CCCCC1Oc1ccc2ccc(=O)oc2c1 (stereo not drawn),19.6
3,CCOCc1[nH]c(=S)[nH]c(=O)c1Cc1ccc(OC(C)C)cc1,-58.8
4,COc1ccc(C(=O)OCC(=O)N(C)C2CCS(=O)(=O)C2)cc1S(=O)(=O)N(C)Cc1ccccc1 (stereo not drawn),-15.7
5,CCN(CC)CCn1c(NCc2nc3ccccc3n2Cc2ccccc2)nc2ccccc21,-2.44
6,CCOC(=O)N1CCC(NC(=O)C(NS(=O)(=O)c2ccc3c(c2)CCN3C(=O)CC)C(C)C)CC1 (stereo not drawn),-6.47
7,CCc1cccc(C)c1NC(=O)CCOc1ccccc1,3.79
8,COc1ccc(C(=O)N[C@H]2CCCCNC2=O)cc1OC1CCN(C(C)C)CC1,15.3
9,CCCOC(c1ccccc1)(c1ccccc1)C(Oc1nc(C)cc(C)n1)C(=O)O (stereo not drawn),21.5
10,Cc1cc(Nc2nn(C)c(N)c2C#N)ccc1F,-14.8
11,O=C(CCC(=O)c1cccs1)OCC(=O)N1CCN(C(=O)c2ccco2)CC1,-2.34
12,COc1ccccc1N1CCN(c2ncc(C(=O)N3CCN(c4cccc(Cl)c4)CC3)c3ccccc23)CC1,-10.7
13,CCc1cccc(C)c1NC(=O)COC(=O)Cc1ccsc1,10.4
14,CC1(C)CC(NC(=O)COc2cc3oc(=O)c4c(c3cc2Cl)CCC4)CC(C)(C)N1,11.2
15,O=C(NCCCn1ccnc1)/C(=C\c1ccc(Br)cc1)NC(=O)c1ccccc1,-75.8
16,Cc1ccccc1CC1(CO)CCCN(C(=O)c2cc(Cl)ccc2F)C1 (stereo not drawn),-16.5
17,COc1ccc(CCNC(=O)C(=O)NCC2CCCO2)cc1 (stereo not drawn),-0.535
18,Cc1cc(C)nc(NC(=O)c2ccc(C)c(C)c2)n1,18
19,C=CCNC(=O)C1CCCN(S(=O)(=O)c2ccc(-n3cnnn3)cc2)C1 (stereo not drawn),-27.5
20,Cc1ccnc(SCC(=O)c2ccc(Br)s2)n1,3.59
21,CCOC(=O)CSc1nnc(CNc2ccc(Cl)cc2)n1Cc1ccccc1,-21.8
22,CCOC(=O)c1cc(C)n(S(=O)(=O)c2ccc(C)cc2)c1C,-2.18
23,COc1ccc(CNC(=O)C(=O)NCC2CCCO2)cc1 (stereo not drawn),9.7
24,CCc1ccccc1NC(=O)Cn1nc(C(F)(F)F)c2c1CCC2,7.74

row,Compound,"hERG current change (%, negative = inhibition) at 10uM [%]"
1,CCN1CCN(c2cc(C)c3cc(NC(=O)c4ccc(C)c(C)c4)ccc3n2)CC1,-43.3
2,Cc1cc(OCCOCCN2CCCC2)ccc1C(C)C,-53.9
3,COc1ccccc1N1CCN(C(=O)c2ccc(S(=O)(=O)N3CCCCC3)cc2)CC1,-10.2
4,CCN(CC)CCCN=Cc1c(O)n(-c2cccc(C)c2)c(=O)c2ccccc12,-42.8
5,CN1CCN(C(=O)CCN2C(=O)c3ccccc3C2=O)CC1,14.7
6,CCN1CCN(c2nc(-c3ccncc3)nc3ccccc23)CC1,-77.8
7,COc1ccc(Oc2ncnc3sccc23)cc1,1.8
8,CCCOC(=O)c1ccc(NC(=O)C(=O)NCCN(CC)CC)cc1,-52.1
9,CCN1CCN(c2ccc(S(=O)(=O)N3CCCCC3)cc2NC(=O)c2ccc([N+](=O)[O-])o2)CC1,-75.9
10,O=C(NCCCN1CCN(c2ccccc2F)CC1)Nc1ccc(F)cc1,-66.3
11,CCNS(=O)(=O)c1ccc2nc(NC(=O)c3cccnc3)sc2c1,-1.78
12,CC(C)c1ccc(C(O)c2cnc(C(C)C)n2C)cc1 (stereo not drawn),-27.5
13,CCC(=O)N1CCN(c2ccc(NC(=O)COc3cccc(C)c3C)cc2)CC1,-12
14,O=C(COc1ccccc1)N(Cc1cccs1)C1CCS(=O)(=O)C1 (stereo not drawn),-17.4
15,O=C(/C=C/c1cccc(F)c1)N1CCN(c2ncccn2)CC1,7.29
16,COc1cccc(/C=N/NC(=O)c2nc(-c3ccccc3)cc(-c3ccccc3)n2)c1O,-9.46
17,CC(=O)c1cccc(NC(=O)/C(=C\c2ccco2)NC(=O)c2cccs2)c1,-9.8
18,Cc1ccc(C(=O)NC(=S)N2CCN(c3ccc([N+](=O)[O-])cc3)CC2)cc1,-15.6
19,CC(C)CCNC(=O)c1ccc(Cl)c(N)c1,18.9
20,CSc1ccc(CN2CCC(Oc3ccc(C(=O)N4CCCC4)cc3)CC2)cc1,-71.1
21,CNc1cc(NS(=O)(=O)c2ccc(N)cc2)nc(NC)n1.Cl,-61.4
22,CC1(C)CC(=O)c2cn3nc(C(F)(F)F)nc3nc2C1,4.21
23,Cc1cccc(N(Cc2ccccc2)C(=O)c2cc(S(=O)(=O)N3CCOCC3)ccc2F)c1,-5.69
24,COCCCNC(=S)N1CCN(c2ccccc2)CC1,12.9

row,Compound,"hERG current change (%, negative = inhibition) at 10uM [%]"
1,COc1ccc(Cl)cc1NC(=O)CN(C)C(=O)C1CC(=O)N(Cc2ccc(C)cc2)C1 (stereo not drawn),-50
2,Cc1ccc(C(=O)NCC(=O)NC2CCC(C)CC2)s1 (stereo not drawn),2.47
3,CCOc1cc(C(=O)NC2CC(C)(C)NC(C)(C)C2)cc(OCC)c1OCC,20
4,O=C(NCC(c1cccs1)N1CCOCC1)c1cc(-c2ccccn2)nc2ccccc12 (stereo not drawn),-23
5,CN(CCc1ccccn1)C(=O)c1ccc(OC2CCN(CCc3ccccc3)CC2)cc1,-58.5
6,Cl.O=C(c1ccccc1)C(CCC(CN1CCOCC1)C(=O)c1ccccc1)CN1CCOCC1 (stereo not drawn),-7.92
7,CCN(Cc1cccs1)C(=O)c1cccc(S(=O)(=O)N2CCN(C)CC2)c1,-14.1
8,Cc1ccccc1N1CCN(S(=O)(=O)c2ccc3ccccc3c2)CC1,9.64
9,COc1ccc(OCCOC(=O)C(C)NS(=O)(=O)c2ccc(NC(C)=O)cc2)cc1 (stereo not drawn),-7.73
10,CN(C)C1=NCCN1CCCC1CCCC1,-51
11,CCOC(=O)c1[nH]c2ccc(F)cc2c1NC(=O)CN1CCN(C/C=C/c2ccccc2)CC1,-80.7
12,COc1ccc(OCc2cc(C(=O)NCC(C)Oc3cccnc3)no2)c(Cl)c1 (stereo not drawn),-52.6
13,COc1ccc(-c2nc(Cn3c(SCc4ccc(F)cc4)nc4ccncc43)c(C)o2)cc1OC,-55.6
14,CCN(CC)CCN(C(=O)CCOc1ccccc1)c1nc2c(F)cc(F)cc2s1.Cl,-8.13
15,Cc1cc(C)n2nc(C(=O)NCc3ccco3)cc2n1,10.4
16,Cn1c(=O)c2c(nc(CN3CCN(C(=O)c4ccco4)CC3)n2Cc2ccccc2)n(C)c1=O,-40.7
17,O=C(Nc1ccccc1)NC(Cc1ccc(O)cc1)C(=O)O (stereo not drawn),17.4
18,CCOCc1[nH]c(=S)[nH]c(=O)c1Cc1ccc(OCC(C)C)cc1,14
19,CCCN1CCC(=O)N([C@H](CSc2ccc(Br)cc2)Cc2ccccc2)CC1,-71.2
20,CCCc1nnc(NC(=O)CCC(=O)NC2CCCCCC2)s1,13.7
21,Cc1ccc(-c2nc(C(=O)NCCCN3CCOCC3)cc3c2[nH]c2ccccc23)cc1,-15
22,CCOCCCNC(=O)CN1C(=O)COc2ccc(S(=O)(=O)N3CCC(C)CC3)cc21,6.25
23,CCOC(=O)C1C(c2ccc(O)cc2)NC(=O)NC1(O)C(F)(F)F (stereo not drawn),2.48
24,CCOC(=O)c1c(NC(=O)COC(=O)Cn2cnc3ccccc32)sc2c1CCC(C)C2 (stereo not drawn),-3.78

row,Compound,"hERG current change (%, negative = inhibition) at 10uM [%]"
1,CCN(CC)CCN(C(=O)c1ccc(Br)s1)c1nc2cc3c(cc2s1)OCCO3.Cl,-1.19
2,Cn1c(SCc2ccc(Br)cc2)nc2c(c1=O)SCC2,-18.6
3,O=[N+]([O-])c1ccc(-[n+]2c(-c3ccccc3)cc(-c3ccccc3)cc2-c2ccccc2)cc1.[O-][Cl+3]([O-])([O-])[O-],4.73
4,CCn1c2ccccc2c2nnc(SCc3ccccc3)nc21,-3.61
5,O=C(/C=C/c1cccc([N+](=O)[O-])c1)N1CCOCC1,-3.86
6,COCCNC(=O)/C(C#N)=C/c1cc(C)n(C2CCCCC2)c1C,-0.875
7,CC(O)C[NH+]=c1cc(-c2ccccc2)oc2ccc(Cl)cc12.F[B-](F)(F)F (stereo not drawn),-69.4
8,COc1cccc(C2CC(c3ccc(Br)cc3)=NN2C(=O)c2ccncc2)c1OC (stereo not drawn),-29.7
9,Cc1ccc(SCC(=O)NC(C)(C)C)cc1,-8.22
10,C#CCNC(=O)C1=C[C@H](c2coc3ccccc3c2=O)C[C@H](OCCCCO)O1,-45
11,COc1cc(CC(=O)N(C)CC(=O)Nc2cc(C)ccc2C)cc(OC)c1OC,11
12,CC(=O)Nc1cccc(C(=O)OCc2csc(CC(=O)Nc3ccccc3C)n2)c1,-14
13,CCn1cc(CNC(=O)c2ccc3nc(Cc4ccc(OC)cc4)oc3c2)cn1,6.8
14,O=C(/C=C/c1ccco1)N/C(=C\c1ccco1)C(=O)NCCc1nc2ccccc2[nH]1,-22.6
15,COc1ccc(CCNC(=O)CNCC2CCCO2)cc1OC.O=C(O)C(=O)O (stereo not drawn),14.1
16,CCOC(=O)N1CCN(CC(=O)Nc2nc3ccccc3s2)CC1,-35.5
17,CC(C)c1ccc(/C=N/NC(=O)c2nnn(-c3nonc3N)c2CN2CCOCC2)cc1,-56.6
18,CCOC(=O)N1CCC(N2Cc3cccc(C(=O)NC(C)c4ccc5c(c4)OCCO5)c3C2=O)CC1 (stereo not drawn),-67.5
19,N#CC1=C(Nc2ccccc2)SC=C(c2ccc(Cl)c(Cl)c2)N=C1N1CCOCC1,-50.9
20,COC1CCCN(C(=O)c2ccc(OC3CCN(S(=O)(=O)N(C)C)CC3)cc2)C1 (stereo not drawn),8.14
21,CCOC(=O)C1CCCN(c2c(NCCN3CCCCC3C)c(=O)c2=O)C1 (stereo not drawn),5.47
